The nature of experiment [1]: Cell Viability - LYMP2-007 (AID 979).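 Also: cells exposed to compound for 24 h before reading; 0% = DMSO only and the negative end = 92 µM tetraoctylammonium bromide; nearly all actives have a fitted effect of over 60% in size.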 The method in brief: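 Acute toxicity is scored as a concentration-dependent fall in intracellular ATP in human lymphoblastoid cells treated 24 hr at 37 C, measured by luciferase luminescence; Hill-equation modelling yields AC50.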
The nature of experiment [2]: Cell Viability - LYMP2-008 (AID 980). Also: % is scaled to controls: 0 for no effect and ±100 for the full control effect; nearly all actives have a fitted effect of over 60% in size. The method in brief: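 Acute cytotoxicity is scored as concentration-dependent loss of cellular ATP in a human lymphoblastoid line after 24 hr treatment at 37 C. ATP is quantified by luciferase luminescence.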
Experiment [3] can be described thus: Cell Viability - LYMP2-010 (AID 981).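 Also: cells exposed to compound for 24 hours at 37 °C; % is scaled to controls: 0 for no effect and ±100 for the full control effect; nearly all actives have a fitted effect of over 55% in size.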 The procedure, abridged:
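Acute toxicity is scored as a concentration-dependent loss of cellular ATP in human lymphoblastoid cells after 24 hr compound exposure in complete medium. Tetraoctylammonium bromide is the positive control.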

Experiment [4] in a line: Cell Viability - LYMP2-012 (AID 982).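 Also: cellular ATP by luciferase luminescence where a drop means cytotoxicity; cells exposed to compound for one day before reading; 0% = DMSO only and full loss = 92 µM tetraoctylammonium bromide; nearly all actives have a fitted effect of over 55% in size.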
Experiment [5] is described as follows: Cell Viability - LYMP2-014 (AID 983).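 Also: series mostly up to about 92 µM; plate controls were DMSO only for no effect and 92 µM tetraoctylammonium bromide for full effect; nearly all actives have a fitted effect of over 50% in size.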 The procedure, abridged:
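Decrease in intracellular ATP after 24 hr treatment at 37 C, measured by luciferase luminescence, indicated cytotoxicity. Concentration-response data were fitted with the standard Hill equation to give AC50.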

Experiment [6] is described as follows: Cell Viability - LYMP2-016 (AID 984).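 Also: cells exposed to compound for 24 hours at 37 °C; % is scaled to controls: 0 for no effect and ±100 for the full control effect; nearly all actives have a fitted effect of over 55% in size.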 The procedure, abridged:
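Human lymphoblastoid LYMP2-016 cells, 2500 per well, treated with compounds for 24 h at 37 C. Viability read as intracellular ATP by CellTiter-Glo luminescence after 30 min at room temperature; AC50 from Hill fits of concentration-response.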

A short description of experiment [7]: Cell Viability - LYMP2-018 (AID 985).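 Also: compound exposure lasted 24 hr at 37 °C; plate controls were DMSO only for no effect and tetraoctylammonium bromide at 92 µM for full effect; nearly all actives have a fitted effect of over 50% in size.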 The method in brief: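 Acute cytotoxicity is scored as a concentration-dependent drop in intracellular ATP after 24 hr exposure of the lymphoblastoid line in complete culture medium, measured by luciferase luminescence. Potency is expressed as AC50 from Hill modelling.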
Experiment [8] can be described thus: Cell Viability - LYMP2-020 (AID 986).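 Also: series mostly up to about 92 µM; plate controls were DMSO only for no effect and tetraoctylammonium bromide at 92 µM for full effect; nearly all actives have a fitted effect of over 55% in size.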 The method in brief:
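Acute cytotoxicity in a human lymphoblastoid line is scored as a concentration-dependent fall in cellular ATP after 24 hr at 37 C in complete medium. The positive control is tetraoctylammonium bromide, and potency is given as Hill-fit AC50.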

A short description of experiment [9]: Cell Viability - LYMP2-022 (AID 987). The procedure, abridged:
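Acute toxicity in a human lymphoblastoid line is scored as decreased intracellular ATP after 24 hr compound treatment at 37 C. ATP is measured by CellTiter-Glo luminescence; curves are fitted with the Hill equation to give AC50.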

Experiment [10] in a line: Cell Viability - LYMP2-024 (AID 988).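 Also: cells exposed to compound for 24 hr at 37 °C; plate controls were DMSO only for no effect and 92 µM tetraoctylammonium bromide for full effect; nearly all actives have a fitted effect of over 60% in size.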 The procedure, abridged: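 Acute toxicity is measured as concentration-dependent loss of intracellular ATP in a human lymphoblastoid line treated 24 hours at 37 C. Luciferase luminescence quantifies ATP; AC50 values come from standard Hill-equation modelling.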
Experiment [11] in a line: Cell Viability - LYMP2-026 (AID 989). Also: % is scaled to controls: 0 for no effect and ±100 for the full control effect; nearly all actives have a fitted effect of over 50% in size. The method in brief: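 Concentration-dependent loss of intracellular ATP in human lymphoblastoid cells after 24 hr at 37 C, quantified by luciferase luminescence. AC50 derived from standard Hill equation.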
The nature of experiment [12]: Cell Viability - LYMP1-002 - Assay at 24 hr (AID 993). Also: % is scaled to controls: 0 for no effect and ±100 for the full control effect. The procedure, abridged:
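qHTS, LYMP1-002 lymphoblastoid, 24 h cpd, 37 C, CellTiter-Glo ATP luminescence; AC50 via Hill eq.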

Experiment [13] is described as follows: Cell Viability - LYMP1-002 - Assay at 40 hr (AID 994).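 Also: 0% = DMSO only and full inhibition = 92 µM tetraoctylammonium bromide; nearly all actives have a fitted effect of over 60% in size.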 The method in brief:
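Viability in the human lymphoblastoid line was measured as intracellular ATP via CellTiter-Glo after 40 hr compound exposure. Tetraoctylammonium bromide served as positive control.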

Experiment [14] addresses Glucocorticoid receptor (Homo sapiens) (UniProt P04150). The experiment can be described thus: qHTS assay for small molecule agonists of glucocorticoid receptor signaling (AID 588532; active = well fitted curve in the direction sought with a large enough effect in the signal ratio, with a control signal flat; the % refers to the signal ratio;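 also: 100% = dexamethasone at 0.1 µM and 0% = DMSO only wells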). The conditions noted are these: HeLa MMTV-bla, beta-lactamase ratio, agonist, 18 h; stronger effect = higher value; percent of dexamethasone control, DMSO zero. The procedure, abridged: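 Agonist-mode qHTS: GRE-driven beta-lactamase in HeLa cells exposed 18 h to titrated compounds (up to 92 uM), then CCF4 ratio read after 2 h at RT; Hill-fitted EC50, efficacy relative to 0.1 uM dexamethasone.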

Experiment [15] concerns the target Peroxisome proliferator-activated receptor gamma (Homo sapiens) (UniProt P37231). In words: qHTS assay for small molecule agonists of peroxisome proliferator-activated receptor gamma signaling (AID 588536; active = well fitted curve in the direction sought with a large enough effect in the signal ratio, with a control signal flat, not every such curve was filed as active; the % refers to the signal ratio;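 also: 0% = DMSO basal wells and 100% = rosiglitazone at 2 µM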). The procedure, abridged:
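PPAR-gamma-UAS-bla HEK293 cells in medium with 1% charcoal/dextran-treated FBS were exposed to compounds for 16 h at 37 C. Beta-lactamase activity was read with CCF4 substrate (405 nm excitation, 460/530 nm emission).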
(qHTS replaces the single test concentration by a dilution series.)

Experiment [16] has as its target Vitamin D3 receptor (Homo sapiens) (UniProt P11473). The experiment can be described thus: qHTS assay for small molecule antagonists of vitamin D receptor signaling (AID 588541; calls by dose curve;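 also: receptor activated by calcitriol during compound treatment; series mostly up to about 77 µM; % is scaled to controls: 0 for no effect and ±100 for the full control effect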). The procedure, abridged:
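Antagonist-mode beta-lactamase reporter assay: HEK293T VDR-UAS-bla cells were exposed to titrated compound alongside 1-alpha,25-dihydroxyvitamin D3 at 3 nM final for 16 h. Values were normalized to the 50 nM agonist control and DMSO basal, with IC50 and efficacy from Hill equation fits.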

Experiment [17] shares this target. In words: qHTS assay for small molecule agonists of vitamin D receptor signaling (AID 588543; calls by dose curve;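 also: 0% = DMSO basal and 100% = reference agonist control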). The method in brief: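 VDR-UAS-bla HEK293T cells, 2000/well, 2% charcoal-stripped FBS; compound titration 16 h at 37 C; CCF4 beta-lactamase ratio read. Normalized to 50 nM 1-alpha,25-dihydroxyvitamin D3 (100%) and DMSO; Hill fit gives EC50, efficacy.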
The nature of experiment [18]: qHTS assay for small molecule antagonists of retinoid X receptor alpha signaling (AID 588546; active = well fitted inhibition curve with a large enough effect in the signal ratio, with a control signal flat, not every such curve was filed as active; the % refers to the signal ratio;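 also: cells stimulated with 9-cis-retinoic acid as agonist; % is scaled to controls: 0 for no effect and ±100 for the full control effect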). The note with it: HEK293T RXRa-UAS-bla, beta-lactamase ratio, antagonist mode; measured here: W530 green channel, cytotoxicity proxy. The procedure, abridged: (§1)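 Beta-lactamase reporter inhibition, read as CCF4 fluorescence ratio (ex 405, em 460/530 nm) after 2 h at RT. HEK293T UAS-bla cells, 2500/well, were stimulated with 9-cis-RA at 500 or 100 nM final alongside test compound for 18 h at 37 C.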

The target in experiment [19] is Retinoic acid receptor RXR-alpha (Homo sapiens) (UniProt P19793). The experiment is described as above. The note with it: HEK293T RXRa-UAS-bla, beta-lactamase ratio, antagonist mode. The method in brief: as §1
In experiment [20] the target is Thyroid hormone receptor beta (Homo sapiens) (UniProt P10828). The experiment can be described thus: qHTS assay for small molecule antagonists of thyroid hormone receptor beta signaling (AID 588547; active = well fitted inhibition curve with a large enough effect in the signal ratio, with a control signal flat, not every such curve was filed as active; the % refers to the signal ratio;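 also: cells stimulated with 0.4 nM T3 agonist during compound exposure; series mostly up to about 77 µM; % is scaled to controls: 0 for no effect and ±100 for the full control effect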). The note with it: TR-UAS-bla HEK293, beta-lactamase ratio, antagonist mode, 18 h. The procedure, abridged:
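Inhibition of T3-driven (0.4nM final) beta-lactamase reporter activity was measured over 0.59 nM to 92 uM compound after 18 h at 37 C. The cells were GripTite HEK293 TR-UAS-bla in charcoal/dextran-stripped serum, with CCF4 ratio read-out and IC50 from Hill fits.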

In experiment [21] the target is Voltage-gated inwardly rectifying potassium channel KCNH2 (Homo sapiens) (UniProt Q12809). The experiment can be described thus: qHTS Assay for Small Molecule Inhibitors of the Human hERG Channel Activity (AID 588834).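 Also: top concentration of the series differs between compounds; % is scaled to controls: 0 for no effect and ±100 for the full control effect; lower thallium flux fluorescence means stronger hERG block; nearly all actives have a fitted effect of over 50% in size.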 The method in brief: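 U2OS cells BacMam-transduced with hERG, 2000 cells/well, compound ~10 min at 37 °C before stimulation buffer. FluxOR thallium flux fluorescence read kinetically on FDSS; decrease indicates block; AC50 from Hill fits.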

Experiment [22] is described as follows: qHTS assay for small molecule activators of the p53 signaling pathway (AID 651743; active = well fitted activation curve with a large enough effect in the signal ratio, not every such curve was filed as active; the % refers to the signal ratio; also: series mostly up to about 92 µM; % of control where 0% means no effect). The conditions noted are these: HCT-116 p53RE-bla, beta-lactamase FRET ratio, 16 h; activation: stronger effect = higher value. The procedure, abridged:
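Screen for p53 pathway agonists uses stably transfected p53RE-bla HCT-116 cells, 4,000 per well, treated 16 h at 37 C with compounds in DMSO.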

Experiment [23] can be described thus: qHTS assay for small molecule activators of the nuclear factor-kappa B (NF-kB) signaling pathway (AID 651749; active = well fitted activation curve with a large enough effect in the signal ratio; the % refers to the signal ratio; also: series mostly up to about 77 µM; % of control where 0% means no effect). The note with it: NF-kB-bla ME-180 cells, beta-lactamase FRET ratio, 16 h; activation: stronger effect = higher value. The procedure, abridged:
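Stably transfected ME-180 line; NF-kB response element upstream of beta-lactamase. Treatment: compound or DMSO, 16 hr. Detection: fluorescent FRET substrate.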

Records with an inconclusive call do not appear. Activity calls are given as the source filed them. Unless noted, calls follow the shape of the dose curve; as a rule, active = well fitted curve in the direction sought with a large enough effect; inconclusive = small, poorly fitted or top-dose-only effect, or another doubt; inactive = no such curve, though single readings can be large; an effect the other way counts as inactive or inconclusive.

Vitamin D3 receptor (Homo sapiens), sequence (P11473 whole entry, looked up): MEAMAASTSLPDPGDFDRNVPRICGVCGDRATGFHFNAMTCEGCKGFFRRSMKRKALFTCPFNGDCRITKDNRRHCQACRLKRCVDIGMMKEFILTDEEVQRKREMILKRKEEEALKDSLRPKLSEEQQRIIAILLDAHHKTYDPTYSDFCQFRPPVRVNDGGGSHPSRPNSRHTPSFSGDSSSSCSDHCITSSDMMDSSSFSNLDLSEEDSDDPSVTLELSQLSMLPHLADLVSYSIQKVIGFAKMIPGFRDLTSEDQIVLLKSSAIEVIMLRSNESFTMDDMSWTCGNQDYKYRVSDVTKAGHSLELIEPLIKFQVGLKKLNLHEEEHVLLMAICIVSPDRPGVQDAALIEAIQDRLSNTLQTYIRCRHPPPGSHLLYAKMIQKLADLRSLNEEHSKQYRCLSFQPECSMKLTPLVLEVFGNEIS
Voltage-gated inwardly rectifying potassium channel KCNH2 (Homo sapiens), sequence (Q12809 whole entry, looked up): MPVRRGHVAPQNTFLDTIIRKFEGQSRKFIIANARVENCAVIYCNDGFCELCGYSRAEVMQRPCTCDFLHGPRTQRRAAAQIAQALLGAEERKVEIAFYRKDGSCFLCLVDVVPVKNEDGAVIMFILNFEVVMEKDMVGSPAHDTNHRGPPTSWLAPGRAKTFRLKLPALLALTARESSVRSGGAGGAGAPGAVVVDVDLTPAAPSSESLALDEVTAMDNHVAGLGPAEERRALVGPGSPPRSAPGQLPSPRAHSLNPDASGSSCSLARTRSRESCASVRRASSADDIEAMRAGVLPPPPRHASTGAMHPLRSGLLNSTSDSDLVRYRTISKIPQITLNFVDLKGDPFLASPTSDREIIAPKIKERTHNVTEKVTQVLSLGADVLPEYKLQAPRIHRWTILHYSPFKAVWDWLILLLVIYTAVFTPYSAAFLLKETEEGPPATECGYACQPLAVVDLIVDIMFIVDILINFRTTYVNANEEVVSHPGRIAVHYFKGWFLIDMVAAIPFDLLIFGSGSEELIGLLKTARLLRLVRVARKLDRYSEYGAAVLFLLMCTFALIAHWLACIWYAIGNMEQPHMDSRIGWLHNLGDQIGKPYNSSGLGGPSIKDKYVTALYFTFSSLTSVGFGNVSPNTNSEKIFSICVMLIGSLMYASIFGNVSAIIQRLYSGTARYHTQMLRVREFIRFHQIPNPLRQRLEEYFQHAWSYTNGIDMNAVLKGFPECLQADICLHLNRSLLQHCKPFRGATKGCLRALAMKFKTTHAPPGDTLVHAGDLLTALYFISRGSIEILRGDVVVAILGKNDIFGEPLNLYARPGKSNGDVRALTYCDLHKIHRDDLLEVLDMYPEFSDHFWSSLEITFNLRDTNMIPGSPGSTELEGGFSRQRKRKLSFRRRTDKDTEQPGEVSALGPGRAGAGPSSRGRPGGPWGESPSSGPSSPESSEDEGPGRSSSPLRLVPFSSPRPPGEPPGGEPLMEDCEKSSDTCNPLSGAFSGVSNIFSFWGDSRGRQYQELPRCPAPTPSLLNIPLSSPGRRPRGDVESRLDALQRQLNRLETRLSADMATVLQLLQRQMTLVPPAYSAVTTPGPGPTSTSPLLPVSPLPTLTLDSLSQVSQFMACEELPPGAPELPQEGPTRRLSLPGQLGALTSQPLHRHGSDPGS
Thyroid hormone receptor beta (Homo sapiens), sequence (P10828 whole entry, looked up): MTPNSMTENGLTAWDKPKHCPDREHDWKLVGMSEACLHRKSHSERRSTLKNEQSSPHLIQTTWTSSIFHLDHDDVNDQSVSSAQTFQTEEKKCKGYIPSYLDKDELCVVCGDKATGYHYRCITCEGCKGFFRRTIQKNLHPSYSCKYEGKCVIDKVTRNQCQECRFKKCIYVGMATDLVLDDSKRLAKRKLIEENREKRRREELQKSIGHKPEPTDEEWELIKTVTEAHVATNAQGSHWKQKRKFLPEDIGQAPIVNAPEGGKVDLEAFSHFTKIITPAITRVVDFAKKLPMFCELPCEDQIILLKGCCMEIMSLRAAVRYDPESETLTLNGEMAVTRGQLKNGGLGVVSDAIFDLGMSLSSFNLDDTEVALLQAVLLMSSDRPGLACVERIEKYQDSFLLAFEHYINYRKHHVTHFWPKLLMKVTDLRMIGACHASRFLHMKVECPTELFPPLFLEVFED
Retinoic acid receptor RXR-alpha (Homo sapiens), sequence (P19793 whole entry, looked up): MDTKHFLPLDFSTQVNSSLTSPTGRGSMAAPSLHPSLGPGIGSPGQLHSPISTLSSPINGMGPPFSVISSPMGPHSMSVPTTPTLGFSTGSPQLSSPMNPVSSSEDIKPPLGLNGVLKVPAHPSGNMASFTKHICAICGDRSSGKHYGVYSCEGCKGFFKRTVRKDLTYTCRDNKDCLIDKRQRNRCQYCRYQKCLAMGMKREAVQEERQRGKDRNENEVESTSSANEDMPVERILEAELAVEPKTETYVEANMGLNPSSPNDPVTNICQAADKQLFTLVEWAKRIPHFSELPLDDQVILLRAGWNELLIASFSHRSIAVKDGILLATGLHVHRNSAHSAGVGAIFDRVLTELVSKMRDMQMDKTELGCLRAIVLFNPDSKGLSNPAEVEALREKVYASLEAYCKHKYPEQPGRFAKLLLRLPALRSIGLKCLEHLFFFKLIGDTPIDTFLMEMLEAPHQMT
Glucocorticoid receptor (Homo sapiens), sequence (P04150 whole entry, looked up): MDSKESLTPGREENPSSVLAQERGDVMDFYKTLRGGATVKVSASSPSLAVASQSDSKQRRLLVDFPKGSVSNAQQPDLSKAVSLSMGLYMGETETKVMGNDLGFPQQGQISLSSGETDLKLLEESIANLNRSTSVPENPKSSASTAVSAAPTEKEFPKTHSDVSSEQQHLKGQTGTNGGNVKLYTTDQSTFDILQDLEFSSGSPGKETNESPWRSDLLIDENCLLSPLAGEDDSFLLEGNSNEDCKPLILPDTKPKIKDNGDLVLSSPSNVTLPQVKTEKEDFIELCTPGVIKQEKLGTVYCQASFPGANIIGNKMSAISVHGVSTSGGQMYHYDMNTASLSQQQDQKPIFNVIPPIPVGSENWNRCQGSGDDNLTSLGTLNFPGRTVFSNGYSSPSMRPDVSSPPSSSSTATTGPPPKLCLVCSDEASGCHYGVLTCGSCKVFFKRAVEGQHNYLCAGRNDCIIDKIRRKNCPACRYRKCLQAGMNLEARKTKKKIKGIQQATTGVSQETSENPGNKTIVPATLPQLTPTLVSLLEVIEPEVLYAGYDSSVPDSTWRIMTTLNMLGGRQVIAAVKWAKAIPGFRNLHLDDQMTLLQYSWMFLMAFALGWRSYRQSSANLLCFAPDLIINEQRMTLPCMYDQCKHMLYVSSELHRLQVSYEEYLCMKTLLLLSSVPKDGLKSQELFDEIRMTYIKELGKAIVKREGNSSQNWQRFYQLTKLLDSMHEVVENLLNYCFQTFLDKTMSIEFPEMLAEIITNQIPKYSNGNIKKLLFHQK
Peroxisome proliferator-activated receptor gamma (Homo sapiens), sequence (P37231 whole entry, looked up): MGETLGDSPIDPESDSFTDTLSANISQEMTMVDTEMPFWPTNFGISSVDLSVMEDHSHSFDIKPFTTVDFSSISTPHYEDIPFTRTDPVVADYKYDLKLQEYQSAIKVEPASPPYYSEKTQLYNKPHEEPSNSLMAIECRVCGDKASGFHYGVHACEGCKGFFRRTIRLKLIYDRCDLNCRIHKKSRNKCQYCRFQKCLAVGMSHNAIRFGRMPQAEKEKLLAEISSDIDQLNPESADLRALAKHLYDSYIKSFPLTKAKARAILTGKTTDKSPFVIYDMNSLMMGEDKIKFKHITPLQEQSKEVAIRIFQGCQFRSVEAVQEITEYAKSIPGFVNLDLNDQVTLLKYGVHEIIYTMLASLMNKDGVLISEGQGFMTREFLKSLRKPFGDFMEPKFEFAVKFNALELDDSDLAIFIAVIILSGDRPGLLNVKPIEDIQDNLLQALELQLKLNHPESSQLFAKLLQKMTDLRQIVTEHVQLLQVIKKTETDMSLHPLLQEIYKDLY

Take `COC1=CC(=O)OC(CCc2ccccc2)C1` (stereo not drawn): the Potency entry in [1], in experiment [2], in experiment [3], in experiment [4], in experiment [5] and in experiment [6] was “inactive” in each case. Further, the Potency entry in experiment [7], in experiment [8], in experiment [9], in experiment [10], in [11] and in experiment [12] was “inactive” throughout. In addition, the Potency result in [13] and in experiment [21] was “inactive” in each case. Moreover, the activation in experiment [14] is -4.92% (inactive); in experiment [22] it was -2.49% (inactive); in [23], -1.07% (inactive). The outcome in [15], in experiment [16] and in experiment [17] was inactive. Moreover, the max response in [18] is -2.34%; in experiment [19] it was 14.2% (inactive). Moreover, the activity change % (negative = inhibition) in [20] was 3.59% (inactive).

Values taken from PubChem BioAssay (NCATS).
